Measurements reported in PubChem BioAssay AID743395 (Broad Institute, 2014).
Among all 1,200 compounds or so, about 480 (40%) were called active. The set was probably picked from earlier hits. The list is a sample of the results. Measured potencies and affinities stand elsewhere. A number with no mark means an inactive call. No rule for the calls is given here.

assay: HepG2 cell cytotoxicity, dose response, cytotoxicity control, CellTiter-Glo luminescence, cherry-pick, set 2 (AID 743395); conditions: HepG2 viability, CellTiter-Glo ATP luminescence, 72 h; series mostly up to 26 µM; activity change, negative = cytotoxicity: at the top concentration;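 also: 0% = neutral control wells and -100% = positive control wells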

Row | SMILES | activity change, negative = cytotoxicity
1 | Cc1noc(C)c1COc1ccc(C(=O)N2CCN(S(=O)(=O)c3ccc(F)cc3)CC2)cc1 | -4.3%
2 | COc1cc(C(=O)N2CCC(C(N)=O)CC2)ccc1OCc1c(C)noc1C | -3.78%
3 | CCOC(=O)c1c(NC(=O)CN2C(=O)NC3(CCC(C)CC3)C2=O)sc(C)c1CC (centres undefined) | 3.65%
4 | CC(Oc1ccccc1Cl)C(=O)Nc1ccc(S(=O)(=O)Nc2nccs2)cc1 (centres undefined) | -13.9%
5 | CCCCCCCCCC(=O)OCC(O)CO (centres undefined) | 3.56%
6 | O=C(CSc1nnc(Cn2c(=O)sc3ccccc32)n1-c1ccccc1)NCc1ccco1 | -0.55%
7 | Cc1cccc(COc2ccccc2C(=O)NC2CCC(O)CC2)c1 (centres undefined) | -4.57%
8 | Cc1csc2sc(-c3ccnc(SCC(=O)NCc4ccccc4)n3)c(C)c12 | -12.3%
9 | CC(C)C#Cc1ccc([C@@H]2[C@@H](CO)N3C(=O)CN(S(=O)(=O)c4ccccc4)C[C@@H]23)cc1 | -4.65%
10 | CCC(=O)N1[C@H](CN(CC)C(C)=O)[C@@H](c2ccc(-c3ccccc3)cc2)[C@@H]1CO | 1.41% [at 23.5 µM]
11 | CN(C[C@@H]1N[C@H](CO)[C@H]1c1ccccc1)C(=O)c1ccccn1 | 1.53%
12 | CNC(=O)CC1C(=O)N(c2ccc(F)cc2)C(=S)N1NC(=O)c1ccc(Cl)cc1 (centres undefined) | -23.1%
13 | C[C@H]1CCCCO[C@@H](CN(C)C(=O)C2CCCCC2)[C@@H](C)CN([C@@H](C)CO)C(=O)c2cc(NC(=O)Nc3ccc(C(F)(F)F)cc3)ccc2O1 | -1.26% [at 23.5 µM]
14 | C[C@H]1CCCCO[C@@H](CN(C)C(=O)Nc2ccc(C(F)(F)F)cc2)[C@@H](C)CN([C@@H](C)CO)C(=O)c2cc(NC(=O)Nc3ccc4c(c3)OCO4)ccc2O1 | -1.27%
15 | C[C@@H]1CN([C@@H](C)CO)C(=O)c2cccc(NC(=O)NC3CCCCC3)c2O[C@@H]1CN(C)Cc1ccc(Cl)c(Cl)c1 | 5.25%
16 | C[C@H]1CCCCO[C@@H](CN(C)C(=O)Nc2ccc(C(F)(F)F)cc2)[C@@H](C)CN([C@@H](C)CO)C(=O)c2cc(NC(=O)Nc3ccc(F)cc3)ccc2O1 | 14.7%
17 | C[C@H](CO)N1C[C@H](C)[C@@H](CN(C)C(=O)Nc2ccc(C(F)(F)F)cc2)OCCCC[C@H](C)Oc2ccc(NC(=O)Nc3ccc(F)cc3)cc2C1=O | -21%

Row | SMILES | activity change, negative = cytotoxicity
18 | C[C@H]1CCCCO[C@H](CN(C)C(=O)Nc2ccc(C(F)(F)F)cc2)[C@@H](C)CN([C@@H](C)CO)C(=O)c2cc(NC(=O)Nc3ccc(F)cc3)ccc2O1 | -0.6%
19 | C[C@H]1CN([C@@H](C)CO)S(=O)(=O)c2ccc(/C=C/c3ccccc3)cc2O[C@@H]1CN(C)C(=O)Nc1ccc(F)cc1 | -1.73%
20 | Cn1cnc2nc[nH]c2c1=S | 1.09%
21 | Cc1ccc(NC(=O)COc2ccc(Br)cc2CO)cc1S(=O)(=O)N1CCOCC1 | 5.44%
22 | CCc1nc(C)cn1S(=O)(=O)c1ccc2c(c1)OCCO2 | 23%
23 | COC(=O)c1[nH]c2c(c1C)C(=O)CC(c1cccc(OC)c1)C2 (centres undefined) | -9.76%
24 | CCCCC(=NCCc1c(C)[nH]c2ccccc12)C1=C(O)CC(c2ccccc2)CC1=O (centres undefined) | -16.5%
25 | O=C(Cc1ccccn1)NCC[C@H]1CC[C@@H](NC(=O)Nc2ccc(C(F)(F)F)cc2)[C@@H](CO)O1 | 8.05%
26 | Cc1ccc(S(=O)(=O)N(Cc2cc3ccccc3[nH]c2=O)c2cccc(C)c2)cc1 | 1.26%
27 | C=CC(C)(C)c1[nH]cnc1/C=C1\NC(=O)C(C(C)C)NC1=O (centres undefined) | -24.7%
28 | O=C(Cc1ccc(Cl)cc1)OCC(=O)c1ccc[nH]1 | -6.25%
29 | Cc1ccc(CN(C)CC(=O)Nc2cccc([N+](=O)[O-])c2)o1 | -15.2%
30 | CCCCN(C(=O)c1cc(S(=O)(=O)N2CCCCC2)ccc1Cl)c1c(N)n(CC(C)C)c(=O)[nH]c1=O | -14.3%
31 | CN1C(=O)c2cc(NC(=O)Cc3ccccc3)ccc2OC[C@@H]2O[C@H](CC(=O)NCc3ccc(Cl)cc3)CC[C@H]21 | -16%
32 | O=C(C[C@H]1CC[C@@H]2[C@H](COC[C@@H](O)CN2S(=O)(=O)c2ccccc2)O1)Nc1ccc(-c2ccccc2)cc1 | -22.6%
33 | COc1ccc(NC(=O)CSc2nnc(Cc3cccs3)n2C)cc1 | -0.153%
34 | CCCCn1cnc2c(c(CC#N)nn2-c2ccccc2)c1=N | 0.565%
